Most compounds without a hit are left out; they make up all but 11% or so of the library.
USP28 inh – blocks human USP28 ubiquitin-rhodamine cleavage. Q96RU2. purified USP28, Ub-rhodamine cleavage fluorescence, 30 min. inhibition, % at 25 µM. hit rate 3% among 47,000
USP30 block – blocks human USP30 ubiquitin-rhodamine cleavage; Q70CQ3; purified USP30, Ub-rhodamine cleavage fluorescence; inhibition, % at 25 µM; hit rate 5.3% among 47,000
USP17 block – blocks human USP17 ubiquitin-rhodamine cleavage | A8MUK1 | purified USP17, Ub-rhodamine cleavage fluorescence, 3 h | inhibition, % at 50 µM | hit rate 6.5% among 47,000 | AID 1645855
Target sequence (A8MUK1 whole entry, looked up): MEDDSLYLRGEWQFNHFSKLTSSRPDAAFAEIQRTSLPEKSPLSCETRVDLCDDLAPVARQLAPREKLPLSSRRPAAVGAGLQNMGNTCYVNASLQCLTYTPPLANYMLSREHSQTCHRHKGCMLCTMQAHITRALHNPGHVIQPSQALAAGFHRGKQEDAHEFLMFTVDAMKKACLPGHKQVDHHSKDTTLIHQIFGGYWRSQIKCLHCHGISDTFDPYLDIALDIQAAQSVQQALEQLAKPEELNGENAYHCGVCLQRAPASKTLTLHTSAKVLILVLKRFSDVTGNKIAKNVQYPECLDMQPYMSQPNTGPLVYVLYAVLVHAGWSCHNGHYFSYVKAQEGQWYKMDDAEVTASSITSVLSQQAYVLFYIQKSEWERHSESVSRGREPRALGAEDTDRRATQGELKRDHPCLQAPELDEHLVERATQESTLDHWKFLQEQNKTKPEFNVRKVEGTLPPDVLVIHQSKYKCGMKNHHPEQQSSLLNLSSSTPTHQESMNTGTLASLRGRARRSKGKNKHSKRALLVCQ
Starred values were filed as active, the others as inactive; / = no result given. Rule as the data show it: active = inhibition above about 30%; inactive = the rest.

SMILES	USP28 inh	USP30 block	USP17 block
Cc1ccc2[nH]c3c(=O)n(CCN4CCCC4)cnc3c2c1	12.8	5.5	5.3
CC(C)C(=O)N1CCc2cc(-c3csc(NC(=O)CN4CCOCC4)n3)ccc21	-35.4	-105.8	-40.9
O=C(c1ccncc1)c1c[nH]c2ccc(Br)cc2c1=O	/	/	14.4
O=C1CSC(c2cccnc2)N1Cc1ccc(F)cc1 (configuration not stated)	11.5	17.3	12.0
Cc1c(-c2nnc(-c3ccccn3)o2)nnn1-c1ccc(C(C)C)cc1	0.4	1.3	6.6
O=c1[nH]cccc1NS(=O)(=O)c1ccc(F)cc1	4.7	-33.1	85.7*
O=C(COc1ccc(Cl)cc1Cl)Nc1ccccc1-c1nc2ccccc2[nH]1	9.5	9.6	84.2*
CC(=O)Nc1ccc(S(=O)(=O)N2CCCC2c2ccccc2)cc1 (configuration not stated)	0.2	7.8	3.4
COc1ccc2c(CNCCC3=CCCCC3)c(C(=O)O)n(Cc3ccccc3F)c2c1	23.2	39.6*	29.0
Cc1cc(Nc2ccc(C)c(Cl)c2)n2nc(-c3ccco3)nc2n1	-34.0	-162.3	-49.9
Cc1ccc(CNc2nc(N3CCOCC3)nc3c2cnn3C)cc1	-4.0	-8.6	-16.1
Cc1ccc(CS(=O)(=O)c2cn(CC(=O)N3CCCc4ccccc43)c3ccccc23)cc1	-13.4	-67.0	-45.0
O=C(Nc1ccc(OCc2ccccc2)cc1)NC1Cc2ccccc2C1	-4.1	17.7	7.5
CCCn1c(=O)c2nscc2n(CC(=O)NCc2ccc(C)cc2)c1=O	18.2	42.3*	43.4*
Cc1ccc(NC(=O)CCc2nc(CSc3nc4ccccc4o3)no2)c(C)c1	4.8	12.0	3.0
COCCOc1ccc(C(=O)N[C@H](C)c2nc3cc(-c4ccccc4F)ncn3n2)cc1	0.1	8.4	0.3
COc1ccc(-n2c(=O)c3ccc(C(=O)NCCc4ccccc4)cc3n(CC(=O)NCCC3=CCCCC3)c2=O)cc1	7.1	4.5	40.5*
CN1CCn2cc(S(=O)(=O)NCc3ccc(F)cc3F)cc2C1=O	-6.9	-50.0	-25.3
COc1ccc(-c2cc3nc([C@H](C)NC(=O)Cc4cccc(F)c4)nn3cn2)cc1	12.4	59.5*	36.8*
CCC(C)c1ccccc1NC(=O)COC(=O)c1ccc2c(c1)OCO2 (configuration not stated)	15.7	21.7	15.0
O=C(/C=C/c1ccc2c(c1)OCO2)N1CCCc2ccccc21	24.6	45.6*	18.2
COc1c(C2CCCN2C(=O)c2ccn(C)c(=O)c2)c(C)nn1C (configuration not stated)	10.4	25.5	17.4
Cc1ccc(-n2nnc(C(=O)Nc3ccc(F)cc3F)c2C)cc1	-13.3	-0.3	-1.1
CCOc1ccc2nc(NC(=O)C3CCN(S(=O)(=O)c4ccc5c(c4)CC(C)N5C(C)=O)CC3)sc2c1 (configuration not stated)	-11.3	50.1*	13.4
O=C1CN(C(=O)COC(=O)Cc2c(Cl)cccc2Cl)c2ccccc2N1	16.9	-5.2	-1.7
SMILES	USP28 inh	USP30 block	USP17 block
O=C(Nc1ccc(-n2cc(Br)cn2)cc1)c1ccccn1	-15.2	-14.7	-5.3
O=C(c1nnsc1Sc1ccc(Cl)cc1)N1CCCCC1	-0.3	16.8	6.5
COc1ccc(CCNC(=O)CSc2cn(CC(=O)N3CCCCC3)c3ccccc23)cc1OC	-1.3	-15.8	-9.0
NC(=O)CCC(=O)N1CCC2(CC1)OC(=O)N(Cc1ccccc1)c1ccccc12	3.8	11.7	2.4
COc1ccc(CCNC(=O)C2CCCN(S(=O)(=O)N3CCC(C)CC3)C2)c(OC)c1 (configuration not stated)	10.4	32.7*	16.6
CCCn1cc(C(=O)N2CCC3(CC2)CC2(CO3)Nc3ccccc3-n3cccc32)c(C)n1 (configuration not stated)	9.5	4.8	66.8*
O=C(CN1CN(c2cccc(F)c2)c2ncccc2S1(=O)=O)Nc1ccccc1F	-8.6	-11.9	-5.2
CCCS(=O)(=O)N1CCc2ccc(NC(=O)c3ccccc3)cc2C1	3.2	-0.3	0.3
O=C(Nc1cccc2cccnc12)c1ccc(N2CCCCC2)nn1	-11.1	-54.3	/
Cc1cccc(NC(=O)Cn2c(C)nc3c(c2=O)CCN(Cc2ccccc2)C3)c1C	-0.2	-1.9	30.0*
CCN1[C@H]2CCN(C(=O)Nc3ccccc3Cl)CC[C@@H]2Oc2ccccc2S1(=O)=O	-0.3	0.0	-7.0
O=C(N[C@@H](Cc1ccccc1)C(=O)N1CCC2(CC1)NCCc1[nH]cnc12)c1ccc2c(c1)OCO2	-11.2	-19.2	0.0
Cc1cc(Cl)ccc1OCC(=O)Nc1ncccc1C	-4.3	-2.5	-3.1
O=C(c1ccc2ncccc2c1)N1CCCC2(COCCN(CC3CC3)C2)C1 (configuration not stated)	-13.6	-18.0	-11.8
Cc1ncsc1C(=O)N1CCCC1c1cncc(-n2ccnc2C(C)C)n1 (configuration not stated)	-4.9	14.5	6.3
O=C(NCc1cccnc1)C1CCN(C(=O)C(c2ccccc2)c2ccccc2)CC1	1.9	11.0	6.6
COc1ccccc1CN(C(=O)c1ccco1)C(C(=O)NC1CCCC1)c1ccc(C(C)C)cc1 (configuration not stated)	10.2	35.1*	2.3
Cc1cc(-c2cnc(N3CCCC3)nc2[C@H]2CCCO2)on1	-6.8	-19.4	-7.7
O=C(Oc1ccc2c(=O)c(Oc3ccccc3Br)coc2c1)c1ccc(F)cc1	-10.7	-35.5	-9.0
Cc1ccc(CNC(=O)CCC(=O)NCc2ccc3c(c2)OCO3)o1	6.2	20.1	38.5*
COc1ccc(C(=O)CSc2nnc(COc3c(C)cccc3C)n2C)cc1OC	-0.5	9.7	25.1
N#Cc1ccc(-c2cnc3sc(NC4CCCCC4)nn23)cc1	-2.7	4.6	3.1
O=C(Nc1ccc2nccnc2c1)c1cccc(C(F)(F)F)c1	31.6*	75.8*	8.1
C=C(CC[C@@H](C)[C@H]1CC[C@@H]2[C@]1(C)C[C@@H](O)[C@@]13C[C@@]14C(=O)C[C@H](O)[C@@](C)(C(=O)O)[C@@H]4C(=O)C[C@]23O)C(C)C	32.4*	20.4	35.1*
Cc1cc(C)c2c(c1)cc(C)c1nn(CC(N)=O)c(=O)n12	0.2	10.1	6.2
SMILES	USP28 inh	USP30 block	USP17 block
COc1cccc(C(=O)Oc2ccc3c(C)c(C)c(=O)oc3c2)c1	10.3	13.1	49.2*
CCCNC(=O)c1nnn(-c2ccc(CC)cc2)c1C	24.9	20.2	17.5
COc1ccc(CCN(C(=O)c2ccco2)C(C(=O)NC2CCCC2)c2ccc(Cl)cc2)cc1OC (configuration not stated)	-7.0	-6.5	-1.9
CCOc1ccc(NC(=O)Cn2c(=O)n(CCC(=O)NCc3ccccc3OC)c(=O)c3ccccc32)cc1	6.4	49.7*	51.9*
CCC(C)NC(=O)Cn1c(=O)n(Cc2ccccc2)c(=O)c2nscc21 (configuration not stated)	-0.2	8.6	3.9
O=c1c2[nH]c3ccccc3c2ncn1CCC1=CCCCC1	-31.1	-6.9	0.9
Cc1ccc(-n2c(C)c(CNCc3ccccc3)c(C(=O)O)c2C)cc1	-0.1	-53.2	8.3

Source: PubChem BioAssay (Buhrlage Lab, Dana-Farber Cancer Institute and Novartis Institutes for BioMedical Research (Cambridge, Mass))
